LASV entry inh: qHTS for Inhibitors of binding or entry into cells for Lassa Virus; AID 540256, 2011; Lassa virus pseudotype entry inhibition, cell reporter; actives 1.2% (n = 300,000); Potency, µM (top dose mostly 37.9 µM), for inactives: top-dose activity change, negative = inhibition, most hits filed as inhibitors; calls by dose curve; tested in HEK293 cells; note: potency is the fitted concentration of half-maximal effect; nearly all actives have a fitted effect of over 50% in size
HCMV antiviral: qHTS Assay for inhibitors of the human cytomegalovirus (HCMV) | HFF cells, HCMV-luciferase reporter, 72 h; active compounds read low | activity change, negative = inhibition, % at 57.5 µM | actives 4.5% (n = 410,000) | AID 1259415, 2018; in the data active = activity change below about -60%; inconclusive = no clear call, values can overlap the other calls; inactive = above about -39%
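Two-dose cell screen: HFF monolayers treated with compounds and infected with luciferase-expressing HCMV at 1 PFU/cell, 72 h at 37C, then lysed for luciferase measurement.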
HCV inhibitor: qHTS Assay for Inhibitors of Hepatitis C Virus (HCV); Huh7.5.1 HCVcc-Cre infection, luciferase reporter, 44 h; Potency, µM (highest dose often 41.8 µM), for inactives: at the top dose activity change, negative = inhibition, actives largely listed as inhibitors; actives 3.4% (n = 340,000); active = well fitted inhibition curve with a large enough effect; inconclusive = small, poorly fitted or top-dose-only effect, or another doubt; inactive = no such curve, though single readings can be large or run the other way; note: potency is the fitted concentration of half-maximal effect
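Reporter virus HCVcc-Cre (~0.5 moi) infects cells exposed to compound; seeding density 1,000 cells/well with 4 h settling beforehand. Luminescence, 15 sec read, taken 44 h post-infection following a 15 min RT substrate incubation.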
Vaccinia mCherry: qHTS for Stage-Specific Inhibitors of Vaccinia Orthopoxvirus: mCherry Reporter Primary qHTS; AID 720579, 2013; actives 0.63% (n = 310,000); Vaccinia virus mCherry reporter infection, fluorescence; Potency, µM (top dose mostly 36.5 µM), inactives show top-dose activity change, negative = inhibition, actives largely listed as inhibitors; calls by dose curve; tested in A549 cells; note: potency is the fitted concentration of half-maximal effect; nearly all actives have a fitted effect of over 35% in size
Vaccinia Venus: qHTS for Stage-Specific Inhibitors of Vaccinia Orthopoxvirus: Venus Reporter Primary qHTS; Vaccinia virus Venus reporter expression, fluorescence; Potency, µM (series often up to 36.5 µM), for inactives: top-dose activity change, negative = inhibition, most hits filed as inhibitors; actives 0.46% (n = 330,000); AID 720580, 2013; calls by dose curve; tested in A549 cells; note: potency is the fitted concentration of half-maximal effect; nearly all actives have a fitted effect of over 30% in size
MARV entry inh: qHTS for inhibitors of binding or entry into cells for Marburg Virus | Marburg virus pseudotyped entry inhibition, cell reporter | Potency, µM (titrated, usually from 37.8 µM), for the others: at the top dose activity change, negative = inhibition, most hits filed as inhibitors | actives 1.8% (n = 300,000) | AID 540276, 2011; calls by dose curve; tested in HEK293 cells; note: potency is the fitted concentration of half-maximal effect
* hit, by the source's call; [ ] = remark or other dose. Only some compounds are listed: those with a hit (about 7.8% of all), similar ones and a draw of the others. % is set by controls: 0 for no effect and ±100 for the full control effect.

Screening CCN(CCNCC(O)COc1ccccc1C(C)C)c1cccc(C)c1 (stereo not drawn) returned LASV entry inh -16%, HCMV antiviral 14, HCV inhibitor 13µM*, Vaccinia mCherry inconclusive, Vaccinia Venus inconclusive and MARV entry inh inconclusive.
Screening COc1ccc(NS(=O)(=O)c2cnc(N)nc2)cc1Cl returned LASV entry inh inconclusive, HCMV antiviral 19, Vaccinia mCherry -16% and Vaccinia Venus -6%.
Screening Cc1cc(F)ccc1NCc1ccccc1-c1nnc(-c2ccccc2Cl)o1 returned LASV entry inh 14%[46.1 µM], HCMV antiviral 18, Vaccinia mCherry -5%, Vaccinia Venus -9% and MARV entry inh -2%[46.1 µM].
`CCN(CC)c1ccc(N=C2C(=O)Nc3ccccc32)cc1` gave LASV entry inh -26%, HCMV antiviral -96*, HCV inhibitor inconclusive, Vaccinia mCherry -29%, Vaccinia Venus -26% and MARV entry inh inconclusive.
CCCCCCN(C(=O)CCCCCN1C(=O)NC(c2cccc([N+](=O)[O-])c2)C(C(=O)OCc2ccccc2)=C1C)C(C(=O)NCCCC)c1ccc(OCC(=O)OC)c(C(=O)OC)c1 (stereo not drawn) was read as HCMV antiviral -74*.
CCOc1ccc(NC(=O)CNC(=O)c2nn(-c3ccc(OC)cc3)c(=O)c3ccccc23)cc1 was read as HCMV antiviral -65*, HCV inhibitor -5%, Vaccinia mCherry -5%, Vaccinia Venus -13% and MARV entry inh -21%[46.1 µM].
`CCCN(CCC)C1=CC(=[N+]2CCCC2)CC(C)(C)C1` gave LASV entry inh 10µM*, HCMV antiviral -101*, HCV inhibitor inconclusive, Vaccinia mCherry inactive, Vaccinia Venus -16% and MARV entry inh inconclusive.
`Cc1ccc(NC(=O)CSc2n[nH]c(-c3ccco3)n2)c(C)c1` gave LASV entry inh 4%, HCMV antiviral -37, HCV inhibitor 11%, Vaccinia mCherry -5%, Vaccinia Venus -2% and MARV entry inh inconclusive.
O=[N+]([O-])c1nccn1CCCCCCCCCCCN1CCOCC1 was read as HCMV antiviral -35, Vaccinia mCherry -2% and Vaccinia Venus -6%.
For Cc1ccc(N(C(=O)c2nsc(Cl)c2Cl)C(C(=O)NC2CCCC2)c2ccc(O)cc2)cc1C (stereo not drawn) the results were LASV entry inh 1.6µM*, HCMV antiviral inconclusive, HCV inhibitor inconclusive, Vaccinia mCherry -11%, Vaccinia Venus inconclusive and MARV entry inh inconclusive.
Screening CN(C)CCCn1c(-c2nonc2N)nc2cnccc21 returned LASV entry inh 4%.
`CC1C/C(=C/c2ccco2)C(=O)/C(=C/c2ccco2)C1` (stereo not drawn) gave LASV entry inh -4%, HCV inhibitor 1%[0.335 µM] and MARV entry inh inconclusive.
`Cc1ccccc1CN1C(=O)CN=C(c2ccccc2)c2cc(Cl)ccc21` gave LASV entry inh inconclusive, HCMV antiviral -71*, Vaccinia mCherry inconclusive and Vaccinia Venus -22%.
`Cc1nc(NC(=O)c2ccc(OCC(C)C)cc2)sc1Cc1ccc2c(c1)OCO2` gave HCMV antiviral inconclusive, HCV inhibitor 14µM*, Vaccinia mCherry inactive and Vaccinia Venus -28%.
Screening Cc1nc([N+](=O)[O-])cn1CC(O)c1ccc2c(c1)OCCCO2 (stereo not drawn) returned Vaccinia mCherry -5% and Vaccinia Venus -9%.
For c1ccc(-c2cc(CSc3nc4ccccc4[nH]3)on2)cc1 the results were LASV entry inh -15%, HCMV antiviral inconclusive, HCV inhibitor 4µM*, Vaccinia Venus inconclusive and MARV entry inh inconclusive.

Assay outcomes deposited in PubChem BioAssay by National Center for Advancing Translational Sciences (NCATS).
